Assay results reported in article PMC5540273 (PLoS ONE, 2017).

What follows are molecules tested on NEK7. Details: concentration: 1 μM, replicates: in singlicate; n = 1.
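Note: KINOMEscan kinase panel screen.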

Structure (SMILES) | %Inh [%]
Cc1ccc(C(=O)Nc2ccc(Nc3ccnc4cc(-c5ccccn5)ccc34)cc2O)cc1.Cl [GW440146] | 0
Cl.c1ccc(-c2n[nH]cc2-c2ccnc(-c3ccc(CN4CCOCC4)cc3)c2)nc1 [GW776245] | 0
Cn1cncc1-c1ccc2ncnc(Nc3ccc(OCc4ccccc4)cc3)c2c1 [GW320571] | 0
Clc1cc(Cl)cc(Nc2ccnc(Nc3cc(Cl)cc(Cl)c3)n2)c1 [GSK175726] | 0
Cc1cccc(-c2nc(-c3ccc(S(C)(=O)=O)cc3)sc2-c2ccnc(NCCc3ccccc3)c2)c1 | 0
Cc1cccc(-c2nc(Nc3ccncc3)c3ccccc3n2)n1 [GW855857] | 0
COc1ccc(Nc2nccc(-c3cccc(NC(=O)c4cc5cc(F)ccc5[nH]4)c3)n2)cc1 [GSK1229782] | 0
COc1cc2ncn(-c3cc(OCC4CCCO4)c(C(N)=O)s3)c2cc1OC (stereo not drawn) [GSK204607] | 0
COc1ccc(CNC(=O)NC2CCN(c3ccnc(Nc4cc(OC)c(OC)c(OC)c4)n3)C2)cc1 (stereo not drawn) [GSK1379748] | 15
CC(C)(C)c1ccc(C(=O)Nc2cn3cc(Cl)ccc3n2)cc1 | 0
O=C(Nc1n[nH]c2cc(-c3cccc(F)c3F)ccc12)C1CC1 [SB-733894] | 7
CCn1c(-c2ccccn2)nc2cnccc21 [SB-736398] | 0
Cn1ccc2ncnc(Oc3cccc(C(=O)Nc4ccccc4)c3)c21 | 0
Fc1cc(Cl)ccc1Nc1ccnc2cc(-c3ccc(CN4CCCCC4)o3)ccc12 [GW560116] | 0
O=S(=O)(c1ccc(-c2ccnc3[nH]ccc23)cc1)N1CCCC1 [GSK846226] | 20
CC(C)(C)c1ccc(C(=O)Nc2cn3cc(-c4cccnc4)ccc3n2)cc1 | 4
O=C(Nc1n[nH]c2nc(-c3nccs3)c(Br)cc12)C1CCCC1 [SB-742609] | 5
COc1ccc(Nc2nccc(NCCNC(=O)Nc3ccccc3F)n2)cc1 [GSK1379901] | 0

Structure (SMILES) | %Inh [%]
O=C1NC(=O)C(N2CCc3ccccc32)=C1c1ccccc1Cl [SB-373598] | 0
O=C(Nc1ccccc1)Nc1cccc(Oc2ccc3nccn3n2)c1 | 0
COc1cc(Nc2nccc(N3CCC(NC(=O)Nc4cc(C)ccc4C)C3)n2)cc(OC)c1OC (stereo not drawn) [GSK1379762] | 54
COc1ccccc1CNC(=O)c1cc(C(=O)c2ccccc2C)c[nH]1 [GSK364507] | 6
COc1cc2ncnc(Nc3ccc4nc(-c5ccccc5)[nH]c4c3)c2cc1OC.Cl [GW282450] | 0
Cc1cccc(-c2nc(Nc3ccc4[nH]ncc4c3)c3ccccc3n2)n1 [GW857175] | 5
O=c1cc(N2CCOCC2)nc2n(Cc3cccc(Cl)c3Cl)ccn12 [GSK2286295] | 0
CN(C)CCN(C)C(=O)c1cc(-c2ccncc2)c(-c2ccc(Cl)c(O)c2)o1.Cl.Cl [SB-710397] | 0
COc1ccc2nc(-c3cccc(C)n3)nc(Nc3ccncc3)c2c1 [GSK204919] | 0
Cl.Oc1ccc(-c2nc(-c3ccccc3)[nH]c2-c2ccncc2)cc1 [SB-428218] | 0
Cn1ccc2ncnc(Oc3ccc(NC(=O)Nc4ccccc4)cc3)c21 | 0
COC(=O)c1c(-c2ccccc2)c2cc(C(=O)O)ccc2c(=O)n1Cc1ccccc1 | 0
CS(=O)(=O)c1ccc(-c2nc3n(c2-c2ccncc2)CCC3)cc1 [SKF-105942] | 0
NC(=O)c1nnc2ccccc2c1N | 0
Cc1cc(NCC(c2ccccc2)c2ccccc2)nc(NCc2ccc(C(F)(F)F)cc2)n1 [GW497681] | 0
O=C(Nc1ccc2c(c1)OCO2)NC1CCN(c2ccnc(Nc3ccc(F)cc3)n2)C1 (stereo not drawn) [GSK1379724] | 0
Cl.NC(=O)c1cccc(Nc2nccc(Nc3ccc(Oc4cccc(Cl)c4)c(Cl)c3)n2)c1 [GW659008] | 16
COC(=O)c1c(-c2ccccc2)c2cc(OC)ccc2c(=O)n1Cc1ccccc1 | 0
